From PubChem BioAssay (NCI)
The panel holds about 83,000 compounds, 20% with a hit somewhere; the sample as a whole holds those more often.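 Single-concentration screen, 48 h exposure, 96-well plates. Endpoint: percent growth. Below 10 = active.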 Values without a mark were called inactive. Calls of active or inactive are those of the source.

Experiments:
Experiment in all cases: NCI-60 one-dose screen, 48 h (100 = growth as untreated, 0 = no growth, -100 = all killed)
Settings in all cases: 10 µM unless noted
NCI-H23 lung = system: NCI-H23 lung
NCI-H226 lung = system: NCI-H226 lung
NCI-H322M lung = system: NCI-H322M lung
HOP-62 NSCLC = system: HOP-62 NSCLC
NCI-H460 lung = system: NCI-H460 lung
HOP-92 NSCLC = system: HOP-92 NSCLC
NCI-H522 lung = system: NCI-H522 lung
A549/ATCC NSCLC = system: A549/ATCC NSCLC
786-0 renal = system: 786-0 renal
COLO 205 colon = system: COLO 205 colon
DU-145 prostate = system: DU-145 prostate
K-562 leukemia = system: K-562 leukemia
MALME-3M melanoma = system: MALME-3M melanoma
MDA-MB-231 breast = system: MDA-MB-231 breast
RXF 393 renal = system: RXF 393 renal
SF-268 CNS = system: SF-268 CNS
SF-295 CNS = system: SF-295 CNS
SF-539 CNS = system: SF-539 CNS
UACC-257 melanoma = system: UACC-257 melanoma
M14 melanoma = system: M14 melanoma

Row | Structure (SMILES) | growth (NCI-H23 lung) | growth (NCI-H226 lung) | growth (NCI-H322M lung) | growth (HOP-62 NSCLC) | growth (NCI-H460 lung) | growth (HOP-92 NSCLC) | growth (NCI-H522 lung) | growth (A549/ATCC NSCLC) | growth (786-0 renal) | growth (COLO 205 colon) | growth (DU-145 prostate) | growth (K-562 leukemia) | growth (MALME-3M melanoma) | growth (MDA-MB-231 breast) | growth (RXF 393 renal) | growth (SF-268 CNS) | growth (SF-295 CNS) | growth (SF-539 CNS) | growth (UACC-257 melanoma) | growth (M14 melanoma)
1 | CCCc1cc(=O)n2c(C(=O)Nc3ccc(F)cc3)c(C(=O)Nc3ccc(F)cc3)sc2n1 | 81.9% [30 µM] | 69.5% [30 µM] | 54.8% [30 µM] | 27.8% [30 µM] | 52% [30 µM] | -36.3% [30 µM] (active) | 62.7% [30 µM] | 34.1% [30 µM] | 17.6% [30 µM] | 71.4% [30 µM] | 82.1% [30 µM] | 75.1% [30 µM] | 38.5% [30 µM] | 44.2% [30 µM] | 10.4% [30 µM] | 18.1% [30 µM] | 73% [30 µM] | 63.2% [30 µM] | 67.2% [30 µM] | 70.9% [30 µM]
2 | O=C1/C(=C/C(Cl)=C/c2ccccc2)SC(=S)N1CCc1ccc(O)cc1 | -18.1% (active) | 55.7% | 44% | -6.2% (active) | 0.138% (active) | -1.85% (active) | -7.91% (active) | -5.56% (active) | -47% (active) | -9.3% (active) | 15.8% | 5.68% (active) | -2.34% (active) | 27.3% | -46.1% (active) | 19.8% | 4.96% (active) | 3.33% (active) | 17.4% | -12.7% (active)
3 | Cn1cc(-c2nonc2-c2cn(C)c3ccc(F)cc23)c2ccccc21 | 23.2% | 5.33% (active) | 40.2% | 33.1% | 7.52% (active) | 54.6% | -8.4% (active) | 24.5% | 34.3% | 5.23% (active) | 13.6% | 9.9% (active) | 54.1% | 25.6% | -13.4% (active) | 43.3% | 26% | -25.4% (active) | 60.6% | 18.6%
4 | CC(C)(C)N1CCC1CN (stereo not given) | 104% | 111% | 118% | 108% | 109% | 108% | 135% | 104% | 96.4% | 138% | 118% | 135% | 147% | 116% | 155% | 100% | 115% | 91.8% | -6.55% (active) | 101%
5 | C=CC(=O)Nc1cccc(-c2nc(SC)nc(Nc3ccccc3OC)c2C#N)c1 | 55.5% | 34.3% | 80% | 37.9% | 5.19% (active) | 31% | 39.3% | -6.83% (active) | 11.6% | 60.9% | 10.8% | 8.6% (active) | -10.4% (active) | 33.2% | 39.7% | 53.5% | 80.3% | 68.6% | 57.5% | 50.4%
6 | CN(Cc1cc(Cl)cc(Cl)c1O)Cc1cc(Cl)cc(Cl)c1O | 76.9% | 71.5% | 54.9% | 54.6% | 45.6% | 92.5% | 72.2% | 61.2% | 94.7% | 99.5% | 68.9% | 98.5% | 92.7% | 78.5% | 81.8% | 62.6% | 58.1% | 81.9% | 82.4% | 71%
7 | C(=N/Nc1ncc(-c2cc3cc(-c4ccccc4)ccc3o2)s1)/c1cccs1 | 99.9% | 104% | 33.8% | 118% | 7.38% (active) | 105% | 86.1% | 13.3% | 101% | 72.4% | 97.2% | 96.6% | 97.8% | 109% | 129% | 102% | 98.1% | 99.6% | 102% | 111%
8 | COc1cc(-c2ccc3c(c2)NC(=O)/C3=C\c2ccc[nH]2)ccc1O | 12.1% | 39.6% | 30.3% | 27.8% | 7.55% (active) | 57.8% | 6.78% (active) | 20.7% | 14.8% | 25.2% | 17.8% | 5.55% (active) | 66.4% | 66.4% | 17.8% | 31.1% | -19.6% (active) | 0.982% (active) | 39.3% | 34.1%
